# The source made the active and inactive calls. Unless noted, how the calls were made is not given here.
# How the values were obtained:
# [1] = tested on: XIP peptide (Xip251-270) binding; test: XIP fragment 251-270 binding compounds – biochemical, small-molecule microarray, fluorescence 635/667 nm, 0.1 µg/mL protein, primary screen (AID 1182); conditions: fluorescent protein binding, 635 nm, higher = more signal, called active from +8 up or from −8 down
# XIP peptide (Xip251-270) = test: compounds binding XIP fragment 251-270 – biochemical, small-molecule microarray, fluorescence 635/667 nm, 0.5 µg/mL protein, primary screen (AID 1183); conditions: fluorescence 635 nm, higher = more signal
# [2] = blood-stage malaria parasite viability loss – strain 3D7, DAPI fluorescence, 100 nL, primary screen (AID 1184);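 further: parasites grown inside human red blood cells in medium with human serum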; conditions: P. falciparum 3D7 growth, 3 d, higher = more signal
# [3] = target: Homeobox protein Hox-A13 (Mus musculus) (UniProt Q62424); test: disruptors of Hoxa13 oligonucleotide interaction – biochemical, fluorescence polarization, labeled oligonucleotide, primary screen (AID 1185); conditions: Hoxa13:DNA binding, 15 min, higher = more signal, called active from +8 up or from −8 down
# Sequence of Homeobox protein Hox-A13 (Mus musculus) (Q62424 whole entry, looked up): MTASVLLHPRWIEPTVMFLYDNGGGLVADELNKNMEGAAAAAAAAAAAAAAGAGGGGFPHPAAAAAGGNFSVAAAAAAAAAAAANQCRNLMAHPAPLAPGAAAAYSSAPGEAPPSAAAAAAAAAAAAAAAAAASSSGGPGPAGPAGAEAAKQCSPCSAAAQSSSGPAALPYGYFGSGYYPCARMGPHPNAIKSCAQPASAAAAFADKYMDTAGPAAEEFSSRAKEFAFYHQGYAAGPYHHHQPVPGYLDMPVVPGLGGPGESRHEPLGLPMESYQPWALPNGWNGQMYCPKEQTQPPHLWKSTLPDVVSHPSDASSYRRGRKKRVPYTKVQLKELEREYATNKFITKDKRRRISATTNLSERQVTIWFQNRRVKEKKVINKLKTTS
# [4] = blockers of DNA damage checkpoint Chk1 activation – imaging, HeLa, hydroxyurea, phospho-Chk1 antibody, percent positive cells, primary screen (AID 1186); conditions: hydroxyurea-induced phospho-Chk1 immunofluorescence imaging, higher = more signal
# [5] = blockers of DNA damage checkpoint Chk1 activation – imaging, HeLa, hydroxyurea, phospho-Chk1 nuclear intensity, primary screen (AID 1187); conditions: hydroxyurea-induced phospho-Chk1 immunofluorescence imaging, higher = more signal
Compound,composite z-score [1],composite z-score (XIP peptide (Xip251-270)),z-score [2],z-score [3],z-score [4],z-score [5]
CC(C)NC(=O)[C@@]1(Cc2ccccc2I)c2ccccc2C(=O)N(Cc2ccccc2C(F)(F)F)[C@H]1c1ccc(CO)cc1,0.52 (inactive),0.815,-1.09,-3.19 (inactive),-0.195 (inactive),0.0078 (inactive)
C=CCN1C(=O)[C@@]2(O[C@@H](CCn3cc([C@H](O)c4ccccc4)nn3)[C@H]([Si](C)(C)c3ccc(OC)cc3)[C@H]2C)c2cc(NC(=O)c3ccc(OC)cc3)ccc21,0.593 (inactive),0.189,-2.7,-4.41 (inactive),0.24 (inactive),-0.338 (inactive)
Cc1ccc(S[C@]2(C(=O)O)CC(=O)N(C3CCCCC3)[C@@H]2c2ccc(CO)cc2)cc1,1.15 (inactive),0.929,0.756,-3.31 (inactive),-0.643 (inactive),-0.583 (inactive)
O=C1O[C@@H](c2ccccc2)[C@@H](c2ccccc2)N2[C@@H](c3ccc(O)cc3)[C@]3(C(=O)Nc4ccc(C#CC5=CCCCC5)cc43)[C@@H](C(=O)Nc3nc4ccccc4s3)[C@H]12,0.433 (inactive),0.708,-0.775,3.56 (inactive),-0.315 (inactive),-0.363 (inactive)
Cc1ccc(S[C@]2(C(=O)O)CC(=O)N(Cc3ccccc3C(F)(F)F)[C@@H]2c2ccc(CO)cc2)cc1,-0.161 (inactive),-0.174,0.212,-3.21 (inactive),-0.511 (inactive),-0.53 (inactive)
COCCOC(=O)N1C(=O)[C@@]2(c3cc(C#Cc4ccc(OC)cc4)ccc31)[C@H](c1ccc(OCCO)cc1)N1[C@H](c3ccccc3)[C@H](c3ccccc3)OC(=O)[C@H]1[C@@H]2C(N)=O,1.12 (inactive),0.758,-1.97,-0.245 (inactive),0.105 (inactive),0.247 (inactive)
CN(C)C(=O)[C@@]1(Cc2ccccc2N=[N+]=[N-])N=C(c2ccc(OCCCO)cc2)O[C@H]1c1ccccc1N=[N+]=[N-],0.976 (inactive),0.596,-2.32,-4.6 (inactive),0.0092 (inactive),0.398 (inactive)
O=C(Nc1cc(Br)ccc1C(=O)NCc1cccc(O)c1)c1ccccc1,2.11 (inactive),0.597,-0.64,-0.429 (inactive),0.0071 (inactive),-0.27 (inactive)
COC(=O)[C@@]1(Cc2ccccc2N=[N+]=[N-])N=C(c2ccc(OCCCO)cc2)O[C@H]1c1ccccc1,0.37 (inactive),0.601,-1.85,-3.98 (inactive),0.069 (inactive),-0.447 (inactive)
CC(C)C[C@@H]1NC(=O)[C@@H]2C[C@H](C(=O)NCCCC[N+](C)(C)C)[C@H](c3cccc(OCCO)c3)N2C1=O,0.974 (inactive),0.0734,0.0751,-3.05 (inactive),-0.366 (inactive),-0.333 (inactive)
O=C1C2C=CC(C(O)c3cccc4ccccc34)N(Nc3ccccc3)C2C(=O)N1c1ccccc1 (stereo not drawn),0.179 (inactive),0.807,-0.176,-0.231 (inactive),0.107 (inactive),-0.294 (inactive)
CCCN1C(=O)[C@@]2(Cc3ccccc3)N=C(c3ccc(OCCCO)cc3)O[C@H]2c2ccccc21,1.19 (inactive),0.808,-2.38,-4.39 (inactive),0.276 (inactive),0.555 (inactive)
CCOC(=O)C[C@H]1[C@H](OC(=O)c2ccc(C(=O)c3ccccc3)cc2)[C@@H](NC(=O)C2CCCCC2)c2cc(OCCCO)ccc2N1C(=O)Cc1ccc(OC)cc1,0.963 (inactive),0.242,-1.12,-2.28 (inactive),0.542 (inactive),-0.129 (inactive)
C=CCOC(=O)[C@H]1[C@@H]2C(=O)O[C@@H](c3ccccc3)[C@@H](c3ccccc3)N2[C@@H](c2ccc(OCCOC(=O)[C@H]3C[C@H]4C(=O)N[C@@H](CCCCN(C)C)C(=O)N4[C@H]3c3ccc(O)cc3)cc2)[C@]12C(=O)Nc1ccccc12,0.275 (inactive),0.582,-0.216,4.13 (inactive),-0.685 (inactive),-0.308 (inactive)
CC(C)N1C(=O)c2ccccc2[C@](C)(C(=O)O)[C@@H]1c1ccc(CO)cc1,0.202 (inactive),0.0967,0.859,-1.63 (inactive),0.113 (inactive),0.318 (inactive)
COC(=O)[C@@]1(Cc2ccccc2)[C@H]2c3cc(C(=O)N4CCCC4)n(Cc4ccc(OC(F)(F)F)cc4)c3C[C@H]2CN1C(=O)c1ccccc1,0.511 (inactive),0.408,-1.4,-3.01 (inactive),0.182 (inactive),-0.781 (inactive)
CCCC[C@@H](O)C1=C(COc2ccccc2)Cn2c(=O)n(-c3ccccc3)c(=O)n2[C@H]1CO,1.52 (inactive),0.628,-0.471,-6.48 (inactive),-0.532 (inactive),0.347 (inactive)
CN(C)CCCCCCNC(=O)[C@@H]1C[C@@H]2C(=O)NCC(=O)N2[C@@H]1c1ccc(O)cc1,1.82 (inactive),0.935,-0.107,-1.63 (inactive),-0.425 (inactive),-0.297 (inactive)
O=C1O[C@H](c2ccccc2)[C@H](c2ccccc2)N2[C@H]1[C@@H](C(=O)N1CCCCCCC1)[C@]1(C(=O)Nc3ccc(C#CCCO)cc31)[C@H]2c1ccc(OCCO)cc1,5.42 (inactive),0.963,-1.98,-8.67 (active),-0.141 (inactive),-0.203 (inactive)
CC(C)C[C@H]1NC(=O)[C@H](C)NC(=O)[C@@]23C(=O)N[C@@H](Cc4ccccc4)C2[C@H](C)[C@@]2(C)O[C@H]2C3/C=C/C/C=C\CNC1=O (stereo partly drawn),1.2 (inactive),0.685,0.96,-6.14 (inactive),-0.454 (inactive),-0.576 (inactive)
C[C@@H]1ON(c2ccccc2)[C@H](c2ccccc2)[C@H]1C(=O)N1C(=O)OC[C@H]1Cc1ccccc1,0.0959 (inactive),0.351,-1.96,-1.4 (inactive),-0.673 (inactive),-0.308 (inactive)
COC(=O)[C@@]1(Cc2ccccc2)[C@H]2c3cc(C(=O)N(C)C)n(Cc4ccccn4)c3C[C@H]2CN1C(=O)c1ccccc1,1.08 (inactive),0.595,-0.847,-4.92 (inactive),0.545 (inactive),0.295 (inactive)
C=CCOC(=O)[C@@H]1[C@H]2C(=O)O[C@H](c3ccccc3)[C@H](c3ccccc3)N2[C@H](c2ccc(OCCOC(=O)[C@H]3C[C@H]4C(=O)N[C@@H](Cc5ccccc5)C(=O)N4[C@H]3c3cccc(OCCO)c3)cc2)[C@@]12C(=O)Nc1ccc(I)cc12,2.12 (inactive),0.813,0.143,6.79 (inactive),-0.173 (inactive),0.0575 (inactive)
